According to PubChem BioAssay (NCI):
About 79,000 compounds went through this panel and 15% of them were active in at least one assay; those are over-represented in the sample as a whole. The source made the active and inactive calls. Cut-off read from the data, not from the text of the source: active = growth inhibition above about 70%; inactive = the rest.

Tests used:
[1] = NCI Yeast Anticancer Drug Screen. Data for the rad52 strain (AID 147);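 note: 0% = growth of vehicle-treated control cultures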; details: S. cerevisiae rad52 mutant growth inhibition, stronger effect = higher value
In short: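 Compounds are applied to a genetically defined yeast strain lacking normal DNA damage repair, and inhibition of growth is expressed relative to cultures given vehicle only.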

[2] = NCI Yeast Anticancer Drug Screen. Data for the wt1 strain (AID 149);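 note: 0% = growth of vehicle-treated wt1 cultures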; details: S. cerevisiae wt1 strain (SPY 50644) growth inhibition, stronger effect = higher value
In short: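 wt1 yeast, compound-treated; % growth inhibition vs vehicle control.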

[3] = NCI Yeast Anticancer Drug Screen. Data for the rad50EPP+ strain (AID 151);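 note: 0% = growth of vehicle-treated control cultures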; details: S. cerevisiae rad50 mutant strain, stronger effect = higher value
In short: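 Compounds were applied to the rad50EPP+ yeast strain, which bears a defined DNA repair alteration, and growth inhibition was determined relative to vehicle-treated cultures.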

[4] = NCI Yeast Anticancer Drug Screen. Data for the mgt1 strain (AID 153); details: S. cerevisiae mgt1 mutant growth inhibition, stronger effect = higher value
In short: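 Strain: mgt1 yeast, one of a set carrying defined DNA damage repair or cell cycle control alterations. Compound-treated growth compared with vehicle.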

[5] = NCI Yeast Anticancer Drug Screen. Data for the rad50 strain (AID 155);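 note: 0% = growth of vehicle-only cultures of the same strain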; details: S. cerevisiae rad50 strain growth inhibition, stronger effect = higher value
In short: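 Genetically altered yeast (DNA repair pathway); compound treatment; growth inhibition vs vehicle ctrl.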

[6] = NCI Yeast Anticancer Drug Screen. Data for the mec2-1 strain (AID 157); details: S. cerevisiae mec2-1 strain, stronger effect = higher value
In short: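 Strain: mec2-1 (DNA repair/cell cycle alteration). Compound exposure, then growth measured; inhibition expressed relative to vehicle.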

[7] = NCI Yeast Anticancer Drug Screen. Data for the rad14 strain (AID 159);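 note: 0% = growth of vehicle-treated control cultures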; details: S. cerevisiae rad14 strain growth inhibition, stronger effect = higher value
In short: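 Test compounds were applied to a repair-deficient yeast strain. Its growth was then compared with that of cultures given vehicle alone, and inhibition was expressed relative to those controls.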

[8] = NCI Yeast Anticancer Drug Screen. Data for the sgs1 mgt1 strain (AID 161);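 note: 0% = growth of cultures given vehicle only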; details: S. cerevisiae sgs1 mgt1 strain, stronger effect = higher value
In short: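 Inhibition of yeast growth, normalised to vehicle-treated controls, is reported for a strain bearing genetic alterations in DNA damage repair.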

[9] = NCI Yeast Anticancer Drug Screen. Data for the CLN2oe strain (AID 163);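 note: 0% = growth of vehicle-only control cultures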; details: S. cerevisiae CLN2oe strain, stronger effect = higher value
In short: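 Growth of a genetically modified yeast strain is measured after compound exposure and compared with cultures given vehicle alone.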

[10] = NCI Yeast Anticancer Drug Screen. Data for the cln2 rad14 strain (AID 165);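 note: 0% = growth equal to vehicle treated cultures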; details: S. cerevisiae cln2 rad14 strain, stronger effect = higher value
In short: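 Compounds are applied to the cln2 rad14 yeast strain, and growth is then compared with that of vehicle-treated cultures to give inhibition.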

[11] = NCI Yeast Anticancer Drug Screen. Data for the bub3 strain (AID 167); details: S. cerevisiae bub3 mutant strain, stronger effect = higher value
In short: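 Yeast carrying a defined mutation is treated with each compound, and growth is compared with that of vehicle-exposed cells to give inhibition.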

[12] = NCI Yeast Anticancer Drug Screen. Data for the wt2 strain (AID 169);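 note: 0% = growth of vehicle-treated yeast cultures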; details: S. cerevisiae wt2 strain growth inhibition, stronger effect = higher value
In short: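 This strain belongs to a panel of yeast strains with defined genetic alterations in DNA damage repair or cell cycle control. Compounds are applied, and growth inhibition is measured against vehicle-treated cultures.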

[13] = NCI Yeast Anticancer Drug Screen. Data for the mlh1 strain (AID 171);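 note: 0% = growth of vehicle-treated control cultures of the same strain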; details: S. cerevisiae mlh1 strain growth inhibition, stronger effect = higher value
In short: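 Growth of the mutant yeast strain after compound exposure, expressed as inhibition relative to vehicle-only controls.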

[14] = NCI Yeast Anticancer Drug Screen. Data for the sgs1 strain (AID 173);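 note: 0% = growth of vehicle-only control cultures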; details: S. cerevisiae sgs1 mutant, stronger effect = higher value
In short: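 Growth of a yeast strain bearing a defined genetic alteration is measured after compound treatment. Inhibition is expressed relative to vehicle-only controls.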

[15] = NCI Yeast Anticancer Drug Screen. Data for the mlh1 rad18 strain (AID 175); details: S. cerevisiae mlh1 rad18 strain growth inhibition, stronger effect = higher value
In short: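 Read-out is yeast growth inhibition, calculated against vehicle-only controls. The compound was applied to a strain engineered with DNA damage repair alterations.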

[16] = NCI Yeast Anticancer Drug Screen. Data for the rad18 strain (AID 177); details: S. cerevisiae rad18 mutant growth inhibition, stronger effect = higher value
In short: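 Growth of the mutant yeast strain after compound exposure, normalised to vehicle-only cultures.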

[17] = at 5.0 µM (retest, dose inferred, filed as 0.5)
[18] = at 50.0 µM (retest, dose inferred, filed as 5.0)

Measured: growth inhibition

O=C1c2ccccc2C(=O)c2cc(CCl)ccc21
inactive: [1]; at 1.2 µM 4% | [1]; at 3.7 µM 12% | [1]; at 11.0 µM 17% | [1]; at 33.0 µM 21% | [1]; at 100.0 µM 20% | [2]; at 1.2 µM 1% | [2]; at 3.7 µM 6% | [2]; at 11.0 µM 3% | [2]; at 33.0 µM 7% | [2]; at 100.0 µM 10% | [3]; at 1.2 µM 27% | [3]; at 3.7 µM 47% | [3]; at 11.0 µM 64% | [3]; at 33.0 µM 69% | [3]; at 100.0 µM 68% | [4]; at 1.2 µM -1% | [4]; at 3.7 µM 2% | [4]; at 11.0 µM 7% | [4]; at 33.0 µM 10% | [4]; at 100.0 µM 12% | [5]; at 1.2 µM 2% | [5]; at 3.7 µM 6% | [5]; [17] 20% | [5]; at 11.0 µM 12% | [5]; at 33.0 µM 13% | [5]; [18] 32% | [5]; at 50.0 µM 25% | [5]; at 100.0 µM 14% | [6]; at 1.2 µM 2% | [6]; at 3.7 µM 7% | [6]; [17] 12% | [6]; at 11.0 µM 17% | [6]; at 33.0 µM 20% | [6]; [18] 38% | [6]; at 50.0 µM 24.4% | [6]; at 100.0 µM 16% | [7]; at 1.2 µM 2% | [7]; at 3.7 µM 4% | [7]; at 11.0 µM 7% | [7]; at 33.0 µM 8% | [7]; at 100.0 µM 13% | [8]; [17] 15% | [8]; [18] 30% | [8]; at 50.0 µM 46.2% | [9]; at 1.2 µM -1% | [9]; at 3.7 µM -5% | [9]; at 11.0 µM 8% | [9]; at 33.0 µM 5% | [9]; at 100.0 µM 2% | [10]; [17] 4% | [10]; [18] 18% | [10]; at 50.0 µM 28% | [11]; at 1.2 µM 5% | [11]; at 3.7 µM 11% | [11]; [17] 39% | [11]; at 11.0 µM 19% | [11]; at 33.0 µM 25% | [11]; [18] 56% | [11]; at 50.0 µM 58.8% | [11]; at 100.0 µM 22% | [12]; at 1.2 µM 3% | [12]; at 3.7 µM 7% | [12]; at 11.0 µM 8% | [12]; at 33.0 µM 12% | [12]; at 100.0 µM 12% | [13]; at 1.2 µM 3% | [13]; at 3.7 µM 3% | [13]; at 11.0 µM 6% | [13]; at 33.0 µM 9% | [13]; at 100.0 µM 10% | [14]; at 1.2 µM 2% | [14]; at 3.7 µM 2% | [14]; at 11.0 µM 7% | [14]; at 33.0 µM 11% | [14]; at 100.0 µM 14% | [15]; [17] 29% | [15]; [18] 51% | [15]; at 50.0 µM 31.2% | [16]; at 1.2 µM 9% | [16]; at 3.7 µM 22% | [16]; at 11.0 µM 39% | [16]; at 33.0 µM 46% | [16]; at 100.0 µM 53%

NC(=S)NC(=S)Nc1ccccc1
inactive: [1]; at 1.2 µM -7% | [1]; at 3.7 µM -4% | [1]; at 11.0 µM -3% | [1]; at 33.0 µM 1% | [1]; at 100.0 µM 23% | [2]; at 1.2 µM -6% | [2]; at 3.7 µM -5% | [2]; at 11.0 µM -6% | [2]; at 33.0 µM 0% | [2]; at 100.0 µM 16% | [3]; at 1.2 µM -6% | [3]; at 3.7 µM -10% | [3]; at 11.0 µM -12% | [3]; at 33.0 µM -12% | [3]; at 100.0 µM -10% | [4]; at 1.2 µM -6% | [4]; at 3.7 µM -3% | [4]; at 11.0 µM 2% | [4]; at 33.0 µM 16% | [5]; at 1.2 µM 0% | [5]; at 3.7 µM -47% | [5]; [17] -1% | [5]; at 11.0 µM 18% | [5]; at 33.0 µM 5% | [5]; [18] 2% | [5]; at 50.0 µM 23.5% | [6]; at 1.2 µM -4% | [6]; at 3.7 µM -2% | [6]; [17] -2% | [6]; at 11.0 µM 2% | [6]; at 33.0 µM 8% | [6]; [18] 10% | [6]; at 50.0 µM 38.5% | [6]; at 100.0 µM 62% | [7]; at 1.2 µM -6% | [7]; at 3.7 µM -3% | [7]; at 11.0 µM 0% | [7]; at 33.0 µM 8% | [8]; [17] -3% | [8]; [18] 49% | [9]; at 1.2 µM -19% | [9]; at 3.7 µM -22% | [9]; at 11.0 µM -16% | [9]; at 33.0 µM -18% | [9]; at 100.0 µM -13% | [10]; [17] -25% | [10]; [18] 8% | [10]; at 50.0 µM 68.7% | [11]; at 1.2 µM -11% | [11]; at 3.7 µM -13% | [11]; [17] -13% | [11]; at 11.0 µM -14% | [11]; at 33.0 µM -8% | [11]; [18] 18% | [11]; at 50.0 µM 34.6% | [11]; at 100.0 µM 34% | [12]; at 1.2 µM -5% | [12]; at 3.7 µM 6% | [12]; at 11.0 µM -1% | [12]; at 33.0 µM 1% | [12]; at 100.0 µM 42% | [13]; at 1.2 µM -3% | [13]; at 3.7 µM 0% | [13]; at 11.0 µM 4% | [13]; at 33.0 µM 17% | [14]; at 1.2 µM 2% | [14]; at 3.7 µM 9% | [14]; at 11.0 µM 24% | [14]; at 33.0 µM 44% | [15]; [17] -1% | [15]; [18] 31% | [16]; at 1.2 µM -3% | [16]; at 3.7 µM -1% | [16]; at 11.0 µM 3% | [16]; at 33.0 µM 21%
active: [4]; at 100.0 µM 80% | [5]; at 100.0 µM 79% | [7]; at 100.0 µM 93% | [8]; at 50.0 µM 82.5% | [13]; at 100.0 µM 85% | [14]; at 100.0 µM 95% | [15]; at 50.0 µM 77% | [16]; at 100.0 µM 95%
